Experimental data reported in PubChem BioAssay (EPA / NIEHS).
Active and inactive are the calls of the source. The calls were made as follows: active = hit-call score of the fitted dose curve at least 0.9, where 1 is the maximum; inactive = score below 0.9.

The compounds below were run against Transcriptional activator Myb (Homo sapiens) (UniProt P10242) (assay: ATG_Myb_CIS: Attagene CIS-FACTORIAL HepG2 Assay for human Myeloblastosis (Myb) Proto-Oncogene Transcription Factor (AID 2282986)). Conditions: HepG2 Attagene CIS-FACTORIAL Myb reporter transcription; actives raise or lower the signal.
Procedure: ATG_CIS is a cell-based, multiplexed-readout assay that uses HepG2, a human liver cell line, with measurements taken at 24 hours after chemical dosing in a 24-well plate.ATG_Myb_CIS is one of 52 assay component(s) measured or calculated from the ATG_CIS assay. It is designed to make measurements of mRNA induction, a form of inducible reporter, as detected with fluorescence intensity signals by Reverse transcription polymerase chain reaction (RT-PCR) and Capillary electrophoresis technology.Data from the assay component ATG_Myb_CIS was analyzed into 1 assay endpoint. This assay endpoint, ATG_Myb_CIS, was analyzed with bidirectional fitting relative to DMSO as the negative control and baseline of activity. Using a type of inducible reporter, measures of mRNA for gain or loss-of-signal activity can be used to understand the reporter gene at the transcription factor-level as they relate to the gene MYB. Furthermore, this assay endpoint can be referred to as a primary readout, because this assay has produced multiple assay endpoints where this one serves a reporter gene function. To generalize the intended target to other relatable targets, this assay endpoint is annotated to the dna binding intended target family, where the subfamily is MYB proteins.
Human liver HepG2 cells are transiently transfected with multiple reporter transcription units (MRTUs) in 6-well plates using FuGene 6 reagent (Roche; 3 ml FuGene/1 mg DNA). The MRTU constructs are regulated by a cis-regulating element (promoter). […] A major difference between the CIS and TRANS system is that in CIS activities of endogenous TFs are measured, whereas the TRANS assay evaluates changes in activities of exogenous, chimeric NR-Gal4 proteins. […] At the end of 24 hour incubation, total RNA was isolated using TriZol reagent (Invitrogen). The isolated RNA is then reverse-transcribed using oligo(dT) primer and Mo-MLV reverse transcriptase (Invitrogen) with DNAse I (Ambion) treatment for 30 min. The one-tenth of the produced cDNA was amplified by PCR using Taq DNA polymerase (Invitrogen) and two reporter sequence-specific primers. The PCR products were fluorescently labeled by primer extension with 6-arboxyfluorescein (6-FAM) 5'-labeled reporter sequence-specific primer (2 min at 95 C, 20 s at 68 C and 10 min at 72 C) and these products were digested with 5U of HpaI (New England Biolabs) for 2h at 37 C. The fragments were purified using Qiaquick PCR columns (Qiagen), analyzed on an ABI 3130xL genetic analyzer (Applied Biosystems) with peak positions identified by using a set of X-rhodamine (ROX)-labeled MapMarker1000 molecular weight standards (BioVentures). The raw capillary electrophoresis data was processed using Attagraph software (Attagene).

Sequence of Transcriptional activator Myb (Homo sapiens) (P10242 whole entry, looked up): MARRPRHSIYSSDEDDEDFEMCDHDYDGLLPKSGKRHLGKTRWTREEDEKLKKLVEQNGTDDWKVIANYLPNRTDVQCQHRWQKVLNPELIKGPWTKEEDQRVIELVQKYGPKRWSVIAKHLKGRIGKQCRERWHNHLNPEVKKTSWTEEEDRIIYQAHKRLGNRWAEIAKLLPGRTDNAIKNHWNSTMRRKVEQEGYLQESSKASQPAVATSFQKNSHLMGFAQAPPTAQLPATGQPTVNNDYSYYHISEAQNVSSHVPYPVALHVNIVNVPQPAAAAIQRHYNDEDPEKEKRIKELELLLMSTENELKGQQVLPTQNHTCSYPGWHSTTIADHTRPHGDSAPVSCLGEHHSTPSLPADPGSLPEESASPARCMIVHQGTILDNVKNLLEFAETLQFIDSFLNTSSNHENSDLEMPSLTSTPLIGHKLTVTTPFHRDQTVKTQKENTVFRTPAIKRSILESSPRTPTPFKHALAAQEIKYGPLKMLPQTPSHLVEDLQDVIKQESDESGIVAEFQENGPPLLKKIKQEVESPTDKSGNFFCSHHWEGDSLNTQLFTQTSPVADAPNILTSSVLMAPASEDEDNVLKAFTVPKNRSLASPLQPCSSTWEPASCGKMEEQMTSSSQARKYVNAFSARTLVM

Compound	outcome
FC(F)(F)C(F)(F)C(F)(F)C(F)(F)C(F)(F)C(F)(F)I	inactive
O=C(O)CO	inactive
CC(=O)c1ccccc1	inactive
Cc1nc(-c2ccccn2)ncc1C(=O)Nn1cc(C)c2cc(F)ccc21	inactive
C=CN1CCCC1=O	inactive
O=S(=O)(O)c1ccc(N=Nc2c(O)ccc3cc(S(=O)(=O)O)ccc23)cc1	inactive
FC(F)(F)COC(OCC(F)(F)F)OCC(F)(F)F	inactive
OC(Cn1cncn1)(Cn1cncn1)c1ccc(F)cc1F	inactive
OCc1ccccc1	inactive
CNC(C)=O	inactive
NNC(=O)c1ccncc1	inactive
C[C@]12C=CC(=O)C=C1CC[C@H]1[C@@H]3C[C@@H](O)[C@](O)(C(=O)CO)[C@@]3(C)C[C@H](O)[C@@]12F	inactive
OC[C@H]1O[C@@](CO)(O[C@H]2O[C@H](CO)[C@@H](O)[C@H](O)[C@H]2O)[C@@H](O)[C@@H]1O	inactive
Nc1ccn([C@@H]2O[C@H](CO)[C@@H](O)[C@@H]2O)c(=O)n1	inactive
CCCOc1ccc(S(=O)(=O)N2CCN(CC)CC2)cc1-c1nc2c(CC)n(Cc3ccccn3)nc2c(=O)[nH]1	inactive
OCCC(F)(F)C(F)(F)C(F)(F)C(F)(F)F	inactive
c1ccc2c(c1)-c1cccc3c1c-2cc1ccccc13	inactive
O=c1[nH]cnc2c1ncn2[C@H]1CC[C@@H](CO)O1	inactive
CCCCN1C(=O)[C@@H]([C@H](O)C2CCCCC2)NC(=O)C12CCN(Cc1ccc(Oc3ccc(C(=O)O)cc3)cc1)CC2	inactive
OCc1c[nH]c2ccccc12	inactive

Compound	outcome
Cc1ncc([C@@H](CCCCCCc2ccc3c(n2)NCCC3)CC(=O)O)cn1	inactive
CCCCOC(=O)c1ccccc1	inactive
O=C(O)c1ccc2c(c1)nc(C(=O)NC1CCN(C3CC3)CC1)n2Cc1cc(-c2ccc(Cl)s2)on1	inactive
O=C(N[C@H](CO)[C@H](O)c1ccc([N+](=O)[O-])cc1)C(Cl)Cl	inactive
FC(F)=C(F)C(F)(F)C(F)(F)C(F)(F)C(F)(F)C(F)(F)C(F)(F)F	inactive
COCc1nnc(-c2ccc[n+]([O-])c2)n1-c1c(Cl)c(Cl)cc2[nH]c(=O)c(=O)[nH]c12	inactive
O=S(=O)(O)CCC(F)(F)C(F)(F)C(F)(F)C(F)(F)C(F)(F)C(F)(F)F	inactive
CCc1ccc(O)c(C(C)(C)C)c1	inactive
CC(C)c1nnc2ccc(-c3ocnc3-c3cc(F)ccc3F)cn12	inactive
O=C(O)[C@H](O)[C@@H](O)C(=O)O	inactive
CCCc1ccccc1	inactive
CCCCCCCC1CCC(=O)O1 (stereo not given)	inactive
OCC(CO)(CO)CO	inactive
O=C(O)c1cccc(C[C@@H]2COc3ccc(OCc4nc5cc(F)ccc5s4)cc3[C@@H]2O)c1	inactive
CCCCCCCCCCCCCCCCOS(=O)(=O)O	inactive
CCCCCCCCCC	inactive
Cc1ccc(S(=O)(=O)NC(=O)NN2CCCCCC2)cc1	inactive
OCCOCCOCCO	inactive
Cn1cc[nH]c1=S	inactive
CCCCCCOC(=O)CC(CC(=O)OCCCCCC)(OC(=O)CCC)C(=O)OCCCCCC	inactive
